# The full list was thinned out, with the strongest signals kept by preference.
# Columns and labels:
# Assay in all cases: glycan array binding signal (z-score within array); higher = stronger binding
# Settings in all cases: glycan notation: IUPAC condensed, linker removed; mutation: F63H
# Fuc(a1-2)Gal(b1-3)GalNAc = biological target: Fuc(a1-2)Gal(b1-3)GalNAc
# Summary of the method: (§1)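 The binding signal is a Z-score computed within each array. Data were drawn from 3228 arrays in the Consortium for Functional Glycomics database, restricted to those with a known protein sequence. Scores were averaged over arrays of the same protein sequence at different concentrations or buffers, and over linkers, and negative values can be taken as non-binding.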
# [1] = biological target: Fuc(a1-2)Gal(b1-3)GalNAc(b1-3)Gal(a1-4)Gal(b1-4)Glc
# Summary of the method: as §1
# [2] = biological target: Fuc(a1-2)Gal(b1-3)GlcNAc(b1-3)Gal(b1-4)Glc
# Summary of the method: as §1
# [3] = biological target: Fuc(a1-2)Gal(b1-3)GlcNAc(b1-3)[Neu5Ac(a2-6)Gal(b1-4)GlcNAc(b1-6)]Gal(b1-4)Glc
# Summary of the method: as §1
# [4] = biological target: Fuc(a1-2)Gal(b1-4)GlcNAc(b1-3)Gal(b1-4)GlcNAc(b1-3)Gal(b1-4)GlcNAc
# Summary of the method: as §1
# [5] = biological target: Fuc(a1-2)[GalNAc(b1-3)]Gal
# Summary of the method: as §1
# Fuc(a1-3)GlcNAc = biological target: Fuc(a1-3)GlcNAc
# Summary of the method: as §1
# [6] = biological target: Fuc(a1-3)[GalNAc(b1-4)]GlcNAc6S
# Summary of the method: as §1
# Gal(a1-3)Gal = biological target: Gal(a1-3)Gal
# Summary of the method: as §1
# Gal(a1-3)Gal(b1-4)GlcNAc = biological target: Gal(a1-3)Gal(b1-4)GlcNAc
# Summary of the method: as §1
# [7] = biological target: Gal(a1-3)Gal(b1-4)GlcNAc(b1-6)GalNAc
# Summary of the method: as §1
# [8] = biological target: Gal(a1-4)Gal(b1-4)GlcNAc(b1-2)Man(a1-3)[Gal(a1-4)Gal(b1-4)GlcNAc(b1-2)Man(a1-6)]Man(b1-4)GlcNAc(b1-4)GlcNAc
# Summary of the method: as §1
# Gal(b1-3)Gal(b1-4)GlcNAc = biological target: Gal(b1-3)Gal(b1-4)GlcNAc
# Summary of the method: as §1
# Gal(b1-3)GalNAc = biological target: Gal(b1-3)GalNAc
# Summary of the method: as §1
# [9] = biological target: Gal(b1-3)GalNAc(a1-3)[Fuc(a1-2)]Gal(b1-4)Glc
# Summary of the method: as §1
# [10] = biological target: Gal(b1-3)GalNAc(a1-3)[Fuc(a1-2)]Gal(b1-4)GlcNAc
# Summary of the method: as §1
# [11] = biological target: Gal(b1-3)GalNAc(b1-4)Gal(b1-4)Glc
# Summary of the method: as §1
# [12] = biological target: Gal(b1-3)GlcNAc(a1-3)Gal(b1-4)GlcNAc
# Summary of the method: as §1
# [13] = biological target: Gal(b1-3)GlcNAc(b1-3)Gal(b1-4)GlcNAc(b1-3)Gal(b1-4)GlcNAc(b1-2)[Gal(b1-3)GlcNAc(b1-3)Gal(b1-4)GlcNAc(b1-3)Gal(b1-4)GlcNAc(b1-6)]Man(a1-6)[Gal(b1-3)GlcNAc(b1-3)Gal(b1-4)GlcNAc(b1-3)Gal(b1-4)GlcNAc(b1-2)Man(a1-3)]Man(b1-4)GlcNAc(b1-4)[Fuc(a1-6)]GlcNAc
# Summary of the method: as §1
# [14] = biological target: Gal(b1-3)GlcNAc(b1-6)GalNAc
# Summary of the method: as §1
# [15] = biological target: Gal(b1-4)GlcNAc(b1-2)Man(a1-3)[Gal(b1-4)GlcNAc(b1-2)Man(a1-6)][Gal(b1-4)GlcNAc(b1-4)]Man(b1-4)GlcNAc(b1-4)[Fuc(a1-6)]GlcNAc
# Summary of the method: as §1
# [16] = biological target: Gal(b1-4)GlcNAc(b1-2)Man(a1-6)[GlcNAc(b1-2)Man(a1-3)]Man(b1-4)GlcNAc(b1-4)GlcNAc
# Summary of the method: as §1
# [17] = biological target: Gal(b1-4)GlcNAc(b1-2)[Gal(b1-4)GlcNAc(b1-6)]Man(a1-6)[GlcNAc(b1-4)][Gal(b1-4)GlcNAc(b1-2)Man(a1-3)]Man(b1-4)GlcNAc(b1-4)GlcNAc
# Summary of the method: as §1
# [18] = biological target: Gal(b1-4)GlcNAc(b1-2)[Gal(b1-4)GlcNAc(b1-6)]Man(a1-6)[GlcNAc(b1-4)][Gal(b1-4)GlcNAc(b1-2)[Gal(b1-4)GlcNAc(b1-4)]Man(a1-3)]Man(b1-4)GlcNAc(b1-4)[Fuc(a1-6)]GlcNAc
# Summary of the method: as §1
# [19] = biological target: Gal(b1-4)GlcNAc(b1-3)Gal(b1-4)GlcNAc(b1-3)Gal(b1-4)GlcNAc(b1-2)Man(a1-3)[Gal(b1-4)GlcNAc(b1-3)Gal(b1-4)GlcNAc(b1-3)Gal(b1-4)GlcNAc(b1-2)Man(a1-6)]Man(b1-4)GlcNAc(b1-4)[Fuc(a1-6)]GlcNAc
# Summary of the method: as §1
# [20] = biological target: Gal(b1-4)GlcNAc(b1-3)Gal(b1-4)GlcNAc(b1-3)Gal(b1-4)GlcNAc(b1-3)Gal(b1-4)GlcNAc(b1-3)Gal(b1-4)GlcNAc(b1-2)Man(a1-3)[Gal(b1-4)GlcNAc(b1-3)Gal(b1-4)GlcNAc(b1-3)Gal(b1-4)GlcNAc(b1-3)Gal(b1-4)GlcNAc(b1-3)Gal(b1-4)GlcNAc(b1-2)Man(a1-6)]Man(b1-4)GlcNAc(b1-4)[Fuc(a1-6)]GlcNAc
# Summary of the method: as §1
# [21] = biological target: Gal(b1-4)GlcNAc(b1-3)Gal(b1-4)GlcNAc(b1-3)Gal(b1-4)GlcNAc(b1-3)Gal(b1-4)GlcNAc(b1-3)Gal(b1-4)GlcNAc(b1-3)Gal(b1-4)GlcNAc(b1-2)Man(a1-3)[Gal(b1-4)GlcNAc(b1-3)Gal(b1-4)GlcNAc(b1-3)Gal(b1-4)GlcNAc(b1-3)Gal(b1-4)GlcNAc(b1-3)Gal(b1-4)GlcNAc(b1-3)Gal(b1-4)GlcNAc(b1-2)Man(a1-6)]Man(b1-4)GlcNAc(b1-4)GlcNAc
# Summary of the method: as §1
# [22] = biological target: Gal(b1-4)GlcNAc(b1-3)Gal(b1-4)GlcNAc(b1-3)GalNAc
# Summary of the method: as §1
# [23] = biological target: Gal(b1-4)GlcNAc(b1-3)Gal(b1-4)GlcNAc(b1-3)[Gal(b1-4)GlcNAc(b1-3)Gal(b1-4)GlcNAc(b1-6)]GalNAc
# Summary of the method: as §1
# [24] = biological target: Gal(b1-4)GlcNAc(b1-3)GalNAc
# Summary of the method: as §1
# Gal(b1-6)Gal = biological target: Gal(b1-6)Gal
# Summary of the method: as §1
# Gal3S(b1-3)GlcNAc = biological target: Gal3S(b1-3)GlcNAc
# Summary of the method: as §1
binder,measurement,setting,value
"AAL (Agrocybe aegerita), Q6WY08 (protein) MQGVNIYNISAGTSVDLAAPVTTGDIVTFFSSALNLNAGAGNPNNTTLNLFAENGAYLLHIAHRLQENVIIFNSRQPDGPWLVEQRVSDVANQFAGIDGKAMVTVFDHGDKYQVVINEKTVIQYTKQISGLTLSLSYNATEETSIFSTVVEAVTYTGLALEHHHHHH",glycan array binding signal (z-score),Fuc(a1-2)Gal(b1-3)GalNAc,-0.198
same,glycan array binding signal (z-score),[1],-0.075
same,glycan array binding signal (z-score),[2],-0.394
same,glycan array binding signal (z-score),[3],0.013
same,glycan array binding signal (z-score),[4],-0.151
same,glycan array binding signal (z-score),[5],-0.544
same,glycan array binding signal (z-score),Fuc(a1-3)GlcNAc,-0.394
same,glycan array binding signal (z-score),[6],-0.005
same,glycan array binding signal (z-score),Gal(a1-3)Gal,-0.04
same,glycan array binding signal (z-score),Gal(a1-3)Gal(b1-4)GlcNAc,-0.342
same,glycan array binding signal (z-score),[7],-0.072
same,glycan array binding signal (z-score),[8],0.969
same,glycan array binding signal (z-score),Gal(b1-3)Gal(b1-4)GlcNAc,-0.287
same,glycan array binding signal (z-score),Gal(b1-3)GalNAc,-0.177
same,glycan array binding signal (z-score),[9],-0.298
same,glycan array binding signal (z-score),[10],-0.341
same,glycan array binding signal (z-score),[11],-0.435
same,glycan array binding signal (z-score),[12],0.927
same,glycan array binding signal (z-score),[13],0.029
same,glycan array binding signal (z-score),[14],0.316
same,glycan array binding signal (z-score),[15],-0.332
same,glycan array binding signal (z-score),[16],-0.263
same,glycan array binding signal (z-score),[17],4.37
same,glycan array binding signal (z-score),[18],-0.265
same,glycan array binding signal (z-score),[19],1.22
same,glycan array binding signal (z-score),[20],-0.033
same,glycan array binding signal (z-score),[21],0.376
same,glycan array binding signal (z-score),[22],-0.163
same,glycan array binding signal (z-score),[23],0.226
same,glycan array binding signal (z-score),[24],-0.105
same,glycan array binding signal (z-score),Gal(b1-6)Gal,-0.264
same,glycan array binding signal (z-score),Gal3S(b1-3)GlcNAc,-0.185
